Among all 310,000 compounds or so, about 14,000 (4.5%) showed an effect of 50% or more. The effect is printed as a negative number. Many of the other results were omitted from the sample, so strong results are more common in it than they were.
biological target: human ether-à-go-go-related gene (hERG) potassium channel (human, UniProt Q12809); test: primary screen, population patch clamp on CHO cells stably expressing hERG; higher = less effect of the substance
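Further: peak tail current of the secondary pulse compared with the same well before compound.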

human ether-à-go-go-related gene (hERG) potassium channel, sequence (Q12809 whole entry, looked up): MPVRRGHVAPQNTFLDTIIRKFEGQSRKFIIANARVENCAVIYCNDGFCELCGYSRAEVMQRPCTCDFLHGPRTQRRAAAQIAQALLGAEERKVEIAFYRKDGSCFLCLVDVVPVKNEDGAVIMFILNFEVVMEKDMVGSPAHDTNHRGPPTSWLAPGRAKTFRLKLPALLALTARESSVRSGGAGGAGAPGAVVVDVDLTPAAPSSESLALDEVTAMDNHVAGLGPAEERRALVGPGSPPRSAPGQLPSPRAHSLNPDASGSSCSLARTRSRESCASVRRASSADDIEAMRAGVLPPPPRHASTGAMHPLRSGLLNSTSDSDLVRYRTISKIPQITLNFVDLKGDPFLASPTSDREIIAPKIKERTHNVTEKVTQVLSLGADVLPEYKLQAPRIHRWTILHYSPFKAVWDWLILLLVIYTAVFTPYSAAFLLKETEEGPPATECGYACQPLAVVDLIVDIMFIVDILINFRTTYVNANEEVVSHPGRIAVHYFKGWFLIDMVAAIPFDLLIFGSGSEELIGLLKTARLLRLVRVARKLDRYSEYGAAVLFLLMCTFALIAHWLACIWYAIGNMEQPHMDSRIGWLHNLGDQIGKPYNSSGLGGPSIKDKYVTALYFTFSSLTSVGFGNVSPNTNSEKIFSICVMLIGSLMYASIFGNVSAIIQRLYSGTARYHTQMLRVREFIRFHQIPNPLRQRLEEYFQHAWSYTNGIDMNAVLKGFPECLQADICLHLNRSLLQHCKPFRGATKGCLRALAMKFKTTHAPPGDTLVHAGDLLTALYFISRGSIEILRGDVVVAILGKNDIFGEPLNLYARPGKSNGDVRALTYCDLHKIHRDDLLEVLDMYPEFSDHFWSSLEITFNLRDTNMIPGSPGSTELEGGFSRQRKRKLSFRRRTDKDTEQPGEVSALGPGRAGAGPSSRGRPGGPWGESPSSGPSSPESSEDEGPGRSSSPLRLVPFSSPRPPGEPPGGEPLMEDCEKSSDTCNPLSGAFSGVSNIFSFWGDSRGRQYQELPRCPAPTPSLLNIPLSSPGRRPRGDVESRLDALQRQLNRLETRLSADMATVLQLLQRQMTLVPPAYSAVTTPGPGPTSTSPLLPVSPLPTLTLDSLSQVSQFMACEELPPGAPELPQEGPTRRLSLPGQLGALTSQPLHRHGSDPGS

Compound	hERG current change (%, negative = inhibition) at 10uM
CCOc1ccc2nc(N(CCN(C)C)C(=O)/C=C/c3cccs3)sc2c1.Cl	4.24%
COc1ccccc1C(=O)NC(C)c1ccccc1 (stereo not drawn)	18.6%
COCCCN(Cc1cccs1)S(=O)(=O)c1c[nH]c(C(=O)OC)c1	-8.01%
COc1ccc(N2CC(C(=O)N3CCN(c4ccccc4)CC3)CC2=O)cc1 (stereo not drawn)	-41.6%
C[C@H]1CN=C(Nc2ccccc2)N1CC1CCC1	-0.391%
CC(C)C(=O)NNC(=O)c1csc(CS(=O)(=O)c2ccc(Cl)cc2)n1	-1.62%
O=C(Nc1ccc(F)cc1F)c1cncc(Br)c1	-3.88%
COc1ccc(N2CCN(CC(O)COC(c3ccccc3)c3ccccc3)CC2)cc1 (stereo not drawn)	-64.9%
O=C(Nc1ccccc1-c1nnn(CC(=O)N2CCCc3ccccc32)n1)c1ccc(Cl)cc1	8.92%
O=C(NC1CC2CCCC(C1)N2Cc1ccc(F)cc1)c1ccc(F)cc1 (stereo not drawn)	-70.8%
COc1ccc(-c2nc(NC(=O)C3CC(=O)N(Cc4ccco4)C3)sc2C)cc1 (stereo not drawn)	-34.3%
Cc1nn(C)c(C(=O)N2CCc3ccccc32)c1Cl	2.37%
COc1ccc(-n2nc(C(=O)NCC(=O)NC(C)C)c3ccccc3c2=O)cc1	13.7%
Cc1cccnc1CN1CCN(Cc2nc(C(c3ccccc3)c3ccccc3)no2)CC1	-56.2%
O=C(Cn1cnc2scc(-c3ccccc3)c2c1=O)NCc1ccco1	-24.9%
Cc1ccccc1OCC(=O)Nc1ccc(N2CCN(C(=O)C(C)C)CC2)c(Cl)c1	-31.2%
CC(=O)Nc1ccc2c(c1)nc(CCN1CCN(C)CC1)n2C	-2.56%
CCOC(=O)C1(CC2CC2)CCN(C(=O)c2ocnc2C)CC1	7.25%
CCn1ncc(CN2CCN(Cc3cccc(OC)c3)C(CCO)C2)c1C (stereo not drawn)	7.07%
CC(C)S(=O)(=O)N1CCN(c2ccnc3cc(Cl)ccc23)CC1	-71.6%
O=C1Nc2ccc(Br)cc2C(c2ccccc2Cl)=NC1O (stereo not drawn)	-48.6%
CC1CCCN(C(=O)C2CCCN(S(=O)(=O)c3cccc4nsnc34)C2)C1 (stereo not drawn)	2.02%
COCCn1c(SCC(=O)Nc2cccc(OC)c2)nc2c(oc3ccccc32)c1=O	-42.2%
CCN(CC1CCCO1)C(=O)c1cc(COc2ccccc2SC)on1 (stereo not drawn)	-85.6%

Compound	hERG current change (%, negative = inhibition) at 10uM
COc1ccccc1C(=O)n1nc(-c2ccccc2)nc1N	0.335%
COc1ccccc1C(=O)N/N=C(\C)c1ccc(NC(=O)C2CC2)cc1	-3.62%
O=C(O)CCCCCCCCc1cn(CCc2c[nH]c3ccccc23)nn1	4.49%
COc1ccc(N2CCN(C(=O)COc3ccc4ccccc4c3)CC2)cc1	5.36%
COc1ccc(-n2nc3c(c2NC(=O)c2ccc(S(=O)(=O)N4CCOCC4)cc2)CS(=O)(=O)C3)cc1	14.6%
Cn1cccc1C(=O)NC(=O)COC(=O)c1ccccc1O	-6.93%
O=C(/C=C\c1ccc2c(c1)OCO2)CC1(O)C(=O)Nc2ccccc21 (stereo not drawn)	-0.111%
Cc1ccc(C)c(N2CCN(C(=O)CCC(=O)N3CCOc4ccc(Cl)cc43)CC2)c1	-18.9%
Cc1ccc2[nH]c(O)c(N=NC(=O)CCc3ccccc3)c2c1Br	10.5%
CC(=O)N1CCN(Cc2nc(C(c3ccccc3)c3ccccc3)no2)CC1	10.8%
CCc1ccc2c(CSc3nnnn3C)cc(=O)oc2c1	-68.1%
CCOC(=O)c1[nH]nc(-c2c(O)cc(C)cc2O)c1-c1csc(C)n1	11.3%
COc1ccc(N2CCN(C(=O)C34CCC(C)(C(=O)C3)C4(C)C)CC2)cc1 (stereo not drawn)	-0.453%
COc1ccc(-c2csc(NC(=O)c3c(OC)cccc3OC)n2)cc1	7.77%
COc1cc(C(CC(=O)Nc2ccc(C)cn2)N2Cc3ccccc3C2=O)cc(OC)c1OC (stereo not drawn)	-1.38%
Cc1ccc2c(c1)c1nc3ccccc3nc1n2C	21.3%
Br.CC(C)(C)c1ccc(CN2C3=NCCCN3c3ccccc32)cc1	-77.6%
O=[N+]([O-])c1ccc(Cl)cc1CN1CCCCCC1	-3.36%
O=C(c1cc(-c2ccc(F)cc2)nc2ccccc12)N1CCN(C2CCS(=O)(=O)C2)CC1 (stereo not drawn)	-69%
CC/C(=N\NC(=S)Nc1ccc(OC)cc1)c1ccc(OC(F)F)cc1	-4.32%
CCOC(=O)C1(CCCc2ccccc2)CCN(C(=O)c2cnc(C)cn2)CC1	-39.8%
O=C(c1ccc(Oc2ccc([N+](=O)[O-])cc2)cc1)N1CCCCCC1	-25.5%
CCOc1ccc(Cc2c(C)[nH]c3ccc(C(=O)O)cc3c2=S)cc1	-9.2%
O=C(O)/C=C/C(=O)NC1CC1	41.9%

Compound	hERG current change (%, negative = inhibition) at 10uM
CN(C)CCCN(C(=O)c1ccc(S(=O)(=O)N(C)C)cc1)c1nc2cc3c(cc2s1)OCO3.Cl	15.5%
CC1(c2nnc(Cc3ccccc3)o2)CC(c2ccccc2)=NO1 (stereo not drawn)	-18%
Brc1ccccc1-c1nc(-c2ccccc2)no1	5.04%
O=C(C1Cc2ccccc2CN1S(=O)(=O)c1ccc(F)cc1)N1CCCCC1 (stereo not drawn)	-13.2%
CCOC(=O)C1CSC(CC(=O)Nc2ccc(OCC)cc2)C(=O)N1 (stereo not drawn)	-5.69%
CCN1CCCC1CN(Cc1cc2ccc(C)cc2[nH]c1=O)C(=S)Nc1ccc(OC)cc1 (stereo not drawn)	25.3%
COc1ccc(CNC(=O)[C@H](C)NC(=O)N2CCn3c2nc2ccccc23)cc1	-57.7%
COc1ccccc1C(=O)NCC(=O)NNC(=O)C1COc2ccccc2O1 (stereo not drawn)	2.49%
COc1ccc(NC(=O)CSc2nnc(-c3cccs3)n2Cc2ccco2)cc1OC	-60.6%
Cc1cccc(NC(=O)C2(C)CC3c4ccccc4C2c2ccccc23)c1 (stereo not drawn)	9.5%
c1cnc(NCCNc2ncccn2)nc1	9.05%
COC(=O)CCSc1cc(NCCOC(C)=O)c([N+](=O)[O-])c2nonc12	-25.6%
Cn1c(N2CCCC2)nc2c1c(=O)n(Cc1ccc(Cl)cc1)c(=O)n2C	-68.6%
O=C(c1ccc([N+](=O)[O-])cc1)N1CCN(C(=O)c2ccco2)CC1	-47.4%
O=C(O)[C@@H]1CCCN(S(=O)(=O)c2cccc3cccnc23)C1	11.6%
Cc1ccsc1CN(C(=O)c1ccccc1)C1CCS(=O)(=O)C1 (stereo not drawn)	2.16%
COc1cccc(C(=O)NCc2cccnc2)c1	1.54%
CCCCN(CCCNC(=O)c1ccc2nc(N3CCOCC3)sc2c1)Cc1ccccc1	-62%
CCN(CC)CCNC(=O)c1cn(CC)c2cc(N3CCN(C(=O)c4ccco4)CC3)c(F)cc2c1=O.Cl	0.131%
O=S(=O)(NCc1ccccc1)c1ccc(-n2cccn2)cc1	-16.6%
COc1ccc(CNCCc2c[nH]c3ccccc23)cc1OC.O=C(O)C(=O)O	-28%
COc1cc2c(cc1OC)CN(C(=O)COc1ccc(C)c(C)c1)CC2	-11.9%
Nc1nc(CN2CCCCCC2)nc(Nc2ccc(F)cc2)n1	-70.8%
O=C(NC1CCN(Cc2ccccc2)CC1)c1ccccc1OCc1ccccc1Cl	-69.2%

Compound	hERG current change (%, negative = inhibition) at 10uM
Cc1ccc(CN2CCN(Cc3ccccn3)CC2CCO)cc1 (stereo not drawn)	-47.9%
Cc1ccc2nc3nc(NCC4CCCO4)c(C(=O)NC4CCCCC4)cc3c(=O)n2c1 (stereo not drawn)	-78.1%
CC(C)Cn1c(SCC(=O)NCc2ccc(Cl)cc2)nnc1-c1cccc(S(=O)(=O)N2CCOCC2)c1	-52.9%
Cc1ccc(-n2nnnc2-c2cnc(N3CCCC3)nc2C(F)(F)F)cc1	-9.95%
COc1ccc(CN(CC(=O)NC2CCCC2)C(=O)c2ccc(-c3ccccc3)[nH]2)cc1	-19.9%
Cc1occc1C(=O)NNC(=O)c1ccccc1F	13%
COc1ccc(Cl)cc1N(CC(=O)NC1CC2CCC1C2)S(=O)(=O)c1ccccc1 (stereo not drawn)	-31.5%
CN1CCN(CCN2CCn3c2nc2ccccc23)CC1.Cl	-7.38%
CC(OC(=O)c1nn(C)c(=O)c2ccccc12)C(=O)Nc1ccc(S(N)(=O)=O)cc1 (stereo not drawn)	11.6%
O=C(/C=C/c1ccc([N+](=O)[O-])s1)N1CCCCC1	-38.7%
CC1(C)CC(NC(=O)c2ccc3c(c2)OCO3)CC(C)(C)N1	4.65%
CCc1cc(=O)oc2c3c(cc(OCC(=O)NCCCn4ccnc4)c12)OC(C)(C)CC3	-51.1%
Cc1cnc(C(=O)Oc2ccc(-c3ccccc3)cc2)cn1	16.8%
CN1CCN(CC(O)COC(c2ccc(Cl)cc2)c2ccc(Cl)cc2)CC1.Cl (stereo not drawn)	-69.3%
COc1ccc(S(=O)(=O)N2CCCC(N(C)CCc3ccccc3)C2)cc1OC (stereo not drawn)	-66.5%
COc1ccc(C)cc1N(CC(=O)N1CCCCCC1)S(C)(=O)=O	12.2%
COc1ccc(NC(=O)CCCn2c(=O)c3sccc3n(Cc3ccc(C)cc3)c2=O)cc1	-5.72%
COc1cccc(NC(=O)CSc2nc3c(sc4ccccc43)c(=O)n2CCN(C)C)c1.Cl	-65.5%
CCOc1cc(CNc2ccc3[nH]c(=O)[nH]c3c2)ccc1OCC(=O)NC(C)(C)C	12.4%
CCOC(=O)C1CCCN(CCC(=O)Nc2ccc(C)c(C)c2)C1.Cl (stereo not drawn)	-44.8%
CC(C)CCn1c(=O)c2c(nc3n2CCCN3Cc2ccccc2)n(C)c1=O	-37.7%

From publication PMC4336329 (PLoS ONE, 2015)
